This passage reports outcome results from PubChem BioAssay AID2283125 (EPA ToxCast).

Results filed as inconclusive are left out. Activity calls are given as the source filed them. The calls were made as follows: active = hit-call score of the fitted dose curve at least 0.9, where 1 is the maximum; inconclusive = response in the unintended direction; inactive = score below 0.9.

Tyrosine-protein kinase ABL1 (Homo sapiens), sequence (P00519 whole entry, looked up): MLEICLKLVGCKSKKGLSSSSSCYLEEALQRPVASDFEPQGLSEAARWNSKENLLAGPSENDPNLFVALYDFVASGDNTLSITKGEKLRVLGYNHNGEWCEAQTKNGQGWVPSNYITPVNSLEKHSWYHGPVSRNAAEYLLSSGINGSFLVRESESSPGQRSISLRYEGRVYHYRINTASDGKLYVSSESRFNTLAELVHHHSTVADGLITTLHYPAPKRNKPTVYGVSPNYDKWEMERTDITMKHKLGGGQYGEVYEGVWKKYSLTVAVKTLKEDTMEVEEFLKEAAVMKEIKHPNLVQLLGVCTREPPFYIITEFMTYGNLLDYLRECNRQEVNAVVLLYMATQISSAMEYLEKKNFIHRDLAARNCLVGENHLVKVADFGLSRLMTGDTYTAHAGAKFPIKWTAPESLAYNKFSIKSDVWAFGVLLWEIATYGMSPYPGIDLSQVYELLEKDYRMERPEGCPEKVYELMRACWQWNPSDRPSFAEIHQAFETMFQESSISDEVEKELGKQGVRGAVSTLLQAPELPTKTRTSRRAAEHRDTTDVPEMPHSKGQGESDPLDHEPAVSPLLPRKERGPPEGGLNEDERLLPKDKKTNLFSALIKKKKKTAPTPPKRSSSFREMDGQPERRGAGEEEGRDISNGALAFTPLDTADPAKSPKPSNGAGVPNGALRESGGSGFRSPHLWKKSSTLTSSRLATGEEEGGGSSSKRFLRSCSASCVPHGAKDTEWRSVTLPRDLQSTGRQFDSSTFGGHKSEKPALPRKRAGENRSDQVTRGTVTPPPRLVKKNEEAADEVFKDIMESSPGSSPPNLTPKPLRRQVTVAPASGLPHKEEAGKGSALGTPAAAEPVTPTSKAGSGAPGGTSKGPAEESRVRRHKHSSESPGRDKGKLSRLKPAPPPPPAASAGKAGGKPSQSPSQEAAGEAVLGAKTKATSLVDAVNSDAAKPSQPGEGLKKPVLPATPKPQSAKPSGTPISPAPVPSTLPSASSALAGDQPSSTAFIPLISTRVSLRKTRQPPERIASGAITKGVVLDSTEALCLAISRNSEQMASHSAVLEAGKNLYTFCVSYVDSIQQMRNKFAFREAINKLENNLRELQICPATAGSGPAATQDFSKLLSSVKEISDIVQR

For the assay, the target named is Tyrosine-protein kinase ABL1 (Homo sapiens) (UniProt P00519). The experiment in a line: NVS_ENZ_hAbl: NovaScreen (NVS) Enzymatic Assay for human ABL proto-oncogene 1, non-receptor tyrosine kinase. The method, then:
NVS_ENZ_hAbl is a biochemical, single-readout assay that uses extracted gene-proteins in a cell-free assay. Measurements were taken 1 hour after chemical dosing in a 96-well plate.NVS_ENZ_hAbl is one of one assay component(s) measured or calculated from the NVS_ENZ_hAbl assay. It is designed to make measurements of enzyme activity, a form of enzyme reporter, as detected with fluorescence intensity signals by Fluorescence and electrophoretic mobility shift technology.Data from the assay component NVS_ENZ_hAbl was analyzed into 1 assay endpoint. This assay endpoint, NVS_ENZ_hAbl, was analyzed in the positive analysis fitting direction relative to DMSO as the negative control and baseline of activity. Using a type of enzyme reporter, loss-of-signal activity can be used to understand changes in the enzymatic activity as they relate to the gene ABL1. Furthermore, this assay endpoint can be referred to as a primary readout, because this assay has produced multiple assay endpoints where this one serves a enzymatic activity function. To generalize the intended target to other relatable targets, this assay endpoint is annotated to the kinase intended target family, where the subfamily is non-receptor tyrosine kinase.
Binding assays used specific radioligands (tritiated, iodinated) with non-radioactive competitive displacement ligands in agonist or antagonist protocols (as indicated) and various reference compounds and inhibitors to titrate specific binding to receptors and transporters. Most enzyme assays (CYPs, kinases, phosphatases, proteases, HDACs) used recombinant protein and specific substrates (fluorescence mostly, some colorimetric and radioactive) and inhibitors, followed by a biochemical separation of substrate and product. All assays for the biochemical HTS were initially run in duplicate at a single concentration (10 uM for CYP450 assays and 25 uM for all others). Assay-chemical combinations meeting a pre-defined threshold (e.g., 30% inhibition and other criteria defined below) were then run in singleton concentration-response format with maximum concentration of 20 uM for CYPs and 50 uM for all others. Each assay was run with positive and negative controls, and concurrent controls on every plate. The follow-up (secondary) screen tested active chemical-pairs in concentration series, as well as a few additional assays not tested in the primary screen, some selected negative inactives, and several cases re-run in the concentration series for confirmatory purposes.
Consider `CCNc1nc(Cl)nc(NCC)n1`, for which the outcome was inactive.

With `O=C(Nc1ccccc1)Nc1ccnc(Cl)c1`, the compound was classed as inactive.

Turning to `O=S(=O)(O)C(F)(F)C(F)(F)C(F)(F)C(F)(F)C(F)(F)C(F)(F)C(F)(F)C(F)(F)F`, the call was inactive.

Consider `O=C(Nc1ccccc1)Nc1cnns1`, for which the compound was classed as inactive.

On to `CCCC(=NOCC)C1=C(O)CC(CC(C)SCC)CC1=O` (stereo not drawn), for which the compound was classed as inactive.

In the case of `O=C(O)C(F)(F)C(F)(F)C(F)(F)C(F)(F)C(F)(F)C(F)(F)C(F)(F)F`, the result was inactive.

For the compound `CCCCNC(=O)n1c(NC(=O)OC)nc2ccccc21`, the compound was called inactive.

With `N#Cc1c(Cl)c(Cl)c(Cl)c(C#N)c1Cl`, the result was inactive.
